Data taken from the supplement of paper PMC6522484.
± gives the standard deviation of the averaged measurements.

Assays:
DLD1 [1] = experiment: cell viability (CellTiter-Glo) relative to plate median (fraction of plate median); higher = more viable cells; conditions: 5 µM; treatment time 24 h; reporter: 7TFP
Procedure, shortened: (§1)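 Per-well firefly luciferase or CellTiterGlo luminescence, normalised to the plate median, is what is reported. It was measured in colorectal cancer cells with stable lentiviral TCF/Wnt firefly luciferase reporters after a 24 h treatment with library compounds at a final 5 µM. The mean of two independent replicates is given.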

HCT116 = experiment: as above; conditions: 5 µM; treatment time 24 h; reporter: TCF4/Wnt
Procedure, shortened: as §1

SW480 [2] = experiment: as above; conditions: 5 µM; treatment time 24 h; reporter: 7TFP
Procedure, shortened: as §1

DLD1 [3] = experiment: TCF/Wnt firefly luciferase reporter signal relative to plate median (fraction of plate median); higher = higher Wnt reporter signal; conditions: 5 µM; treatment time 24 h; reporter: 7TFP
Procedure, shortened: as §1

SW480 [4] = experiment: as above; conditions: 5 µM; treatment time 24 h; reporter: 7TFP
Procedure, shortened: as §1

COC(=O)C(c1ccccc1)C1CCCCN1 (stereo not given)
cell viability (DLD1 [1]): 1.025 ± 0.0071
cell viability (HCT116): 1.05 ± 0.064
cell viability (SW480 [2]): 1.01 ± 0.035
TCF/Wnt firefly luciferase reporter signal (DLD1 [3]): 1.03 ± 0.021
TCF/Wnt firefly luciferase reporter signal (SW480 [4]): 1.04 ± 0.088

CNc1ccccc1C(=O)O
cell viability (DLD1 [1]): 0.923 ± 0.12
cell viability (HCT116): 0.85 ± 0.12
cell viability (SW480 [2]): 1.004 ± 0.0085
TCF/Wnt firefly luciferase reporter signal (DLD1 [3]): 0.931 ± 0.088
TCF/Wnt firefly luciferase reporter signal (SW480 [4]): 1.1 ± 0.078

C[C@H]1O[C@@H](O[C@H]2[C@@H](O)C[C@H](O[C@H]3[C@@H](O)C[C@H](O[C@H]4CC[C@@]5(C)[C@H](CC[C@@H]6[C@@H]5CC[C@]5(C)[C@@H](C7=CC(=O)OC7)[C@@H](O)C[C@]65O)C4)O[C@@H]3C)O[C@@H]2C)C[C@H](O)[C@@H]1O
cell viability (DLD1 [1]): 0.632 ± 0.13
cell viability (HCT116): 0.649 ± 0.21
cell viability (SW480 [2]): 0.765 ± 0.11
TCF/Wnt firefly luciferase reporter signal (DLD1 [3]): 0.611 ± 0.61
TCF/Wnt firefly luciferase reporter signal (SW480 [4]): 0.685 ± 0.25

COc1ccc(C(=O)N2CCCC2=O)cc1
cell viability (DLD1 [1]): 1.01 ± 0.018
cell viability (HCT116): 0.957 ± 0.025
cell viability (SW480 [2]): 1.045 ± 0.0071
TCF/Wnt firefly luciferase reporter signal (DLD1 [3]): 1.08 ± 0.021
TCF/Wnt firefly luciferase reporter signal (SW480 [4]): 1.07 ± 0.014

CC(C)(C)NCC(O)c1ccccc1Cl (stereo not given)
cell viability (DLD1 [1]): 1.045 ± 0.0071
cell viability (HCT116): 1.04 ± 0.079
cell viability (SW480 [2]): 1.04 ± 0.028
TCF/Wnt firefly luciferase reporter signal (DLD1 [3]): 0.949 ± 0.027
TCF/Wnt firefly luciferase reporter signal (SW480 [4]): 1.06 ± 0.057

CC1(C)C(=O)[C@@H]2O[C@@H]2[C@@]2(C)C1C[C@@H](O)[C@]1(C)C2CC[C@@]2(C)[C@H](c3ccoc3)OC(=O)C3OC321 (stereo partly drawn) [1,2alpha-EPOXYDEACETOXYDIHYDROGEDUNIN]
cell viability (DLD1 [1]): 1.01 ± 0.032
cell viability (HCT116): 1.12 ± 0.099
cell viability (SW480 [2]): 1.01 ± 0.056
TCF/Wnt firefly luciferase reporter signal (DLD1 [3]): 0.962 ± 0.013
TCF/Wnt firefly luciferase reporter signal (SW480 [4]): 0.957 ± 0.22

Cc1nccc2c1[nH]c1cc(O)ccc12
cell viability (DLD1 [1]): 0.984 ± 0.0099
cell viability (HCT116): 0.978 ± 0.06
cell viability (SW480 [2]): 1.01 ± 0.018
TCF/Wnt firefly luciferase reporter signal (DLD1 [3]): 1.01 ± 0.03
TCF/Wnt firefly luciferase reporter signal (SW480 [4]): 0.978 ± 0.046

CCNc1nc(Cl)nc(NCC)n1
cell viability (DLD1 [1]): 0.955 ± 0.028
cell viability (HCT116): 1.065 ± 0.0071
cell viability (SW480 [2]): 1.02 ± 0.03
TCF/Wnt firefly luciferase reporter signal (DLD1 [3]): 0.9375 ± 0.005
TCF/Wnt firefly luciferase reporter signal (SW480 [4]): 0.886 ± 0.034

COc1ccc(C(=O)O[C@H]2CC[C@@]3(C)[C@@H]4CC[C@H]5[C@]6(O)C[C@H](O)[C@@]7(O)[C@@H](CN8C[C@@H](C)CC[C@H]8[C@@]7(C)O)[C@]6(O)C[C@@]53O[C@]24O)cc1OC
cell viability (DLD1 [1]): 0.98 ± 0.043
cell viability (HCT116): 0.942 ± 0.083
cell viability (SW480 [2]): 1.02 ± 0.099
TCF/Wnt firefly luciferase reporter signal (DLD1 [3]): 1.03 ± 0.14
TCF/Wnt firefly luciferase reporter signal (SW480 [4]): 1.05 ± 0.087

COc1ccc(C[C@H]2NC[C@H](O)[C@H]2OC(C)=O)cc1
cell viability (DLD1 [1]): 0.831 ± 0.052
cell viability (HCT116): 0.513 ± 0.065
cell viability (SW480 [2]): 1.06 ± 0.042
TCF/Wnt firefly luciferase reporter signal (DLD1 [3]): 0.248 ± 0.011
TCF/Wnt firefly luciferase reporter signal (SW480 [4]): 0.357 ± 0.036

CCC(C)C(=O)OC1CC2(C)C(c3ccoc3)OC(=O)CC23OC2(C)OC34C(OC(=O)C(C)C)C3(O)C(OC(=O)C5(C)OC5C)C5(C)CC3(O)C(C)(C5CC(=O)OC)C14O2 (stereo not given)
cell viability (DLD1 [1]): 1.09 ± 0.071
cell viability (HCT116): 1.12 ± 0.11
cell viability (SW480 [2]): 1.08 ± 0.014
TCF/Wnt firefly luciferase reporter signal (DLD1 [3]): 1.045 ± 0.0071
TCF/Wnt firefly luciferase reporter signal (SW480 [4]): 1.13 ± 0.014

O=C1CCCN1CC#CCN1CCCC1
cell viability (DLD1 [1]): 1.07 ± 0.092
cell viability (HCT116): 1.11 ± 0.028
cell viability (SW480 [2]): 1.05 ± 0.042
TCF/Wnt firefly luciferase reporter signal (DLD1 [3]): 1.01 ± 0.032
TCF/Wnt firefly luciferase reporter signal (SW480 [4]): 0.8175 ± 0.0035

C=CCSSCC=C
cell viability (DLD1 [1]): 1.055 ± 0.0071
cell viability (HCT116): 1.045 ± 0.0071
cell viability (SW480 [2]): 1.05 ± 0.078
TCF/Wnt firefly luciferase reporter signal (DLD1 [3]): 1.1 ± 0.085
TCF/Wnt firefly luciferase reporter signal (SW480 [4]): 0.95 ± 0.13

OC[C@@H]1CCCN2CCCC[C@H]12
cell viability (DLD1 [1]): 1.04 ± 0.014
cell viability (HCT116): 1 ± 0.053
cell viability (SW480 [2]): 0.995 ± 0.036
TCF/Wnt firefly luciferase reporter signal (DLD1 [3]): 0.898 ± 0.14
TCF/Wnt firefly luciferase reporter signal (SW480 [4]): 0.964 ± 0.065
